{"source": "PubChem BioAssay (NCI)", "note": "The panel holds about 83,000 compounds, 20% with a hit somewhere; the sample as a whole holds those more often.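 Percent growth is the endpoint: 0 to 100 indicates growth inhibition (40 means 60% inhibition), 0 means no net growth, and negative values indicate cell death.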 Values without a mark were called inactive. Activity calls are given as the source filed them.", "data": [{"test_system": "COLO 205 colon", "test": "NCI-60 one-dose screen, 48 h (100 = growth as untreated, 0 = no growth, -100 = all killed)", "settings": "10 µM unless noted", "protocol": "Cells are grown in 96 well plates and exposed to the test compound for 48 hours. Compounds are tested at a single concentration, which is 10^-5 M for most compounds. The reported endpoint is percent growth (GI% or GIPRCNT), where numbers from 0 - 100% represent growth inhibition, and numbers from -100% - 0 represent cell death. For example, a value of 40 represents 60% growth inhibition. A value of 0 means no net growth occurred over the course of the experiment. A value of -40 indicates 40% of cells at the beginning of the experiment died by the end of the experiment. A value of -100 means all cells are dead at the end of the experiment.\nNCI-60 Human Tumor Cell Lines Screen was performed using the standard one-dose NCI protocol, which is described in more detail at https://dtp.cancer.gov/discovery_development/nci-60/default.htm.\nCompounds with GIPRCNT values below 10 were considered active. Activity score was based on GIPRCNT using the following formula: […]\nScore is 0 for GIPRCNT values of 100 or above, 50 for GIPRCNT values of 0, and 100 for GIPRCNT values of -100.", "values": [{"smiles": "CC(=O)N1N=C(c2ccc(-n3ccc(C(F)(F)F)n3)c(F)c2)CC1c1ccc[nH]1", "note": "(stereo not given)", "growth": "122%"}, {"smiles": "NC(=NCCCOc1ccc(F)cc1)Nc1ccc(I)cc1", "growth": "-66.8% (active)"}, {"smiles": "COc1cc(-c2n/c(=C\\c3c(O)[nH]c4ccc(Cl)cc34)cc3c2=Nc2ccccc2-3)ccc1F", "growth": "7.9% (active)"}, {"smiles": "COc1ccc2[nH]c(O)c(/C=c3/cc4c(c(-c5ccc(F)cc5)n3)=Nc3ccccc3-4)c2c1", "growth": "96.6%"}, {"smiles": "OCc1cnc2ccccc2c1NC1CCCCCC1", "growth": "110%"}, {"smiles": "O=C(/C=C(O)/C=C/c1ccc(SC(F)(F)F)cc1)/C=C/c1ccc(SC(F)(F)F)cc1", "growth": "114%"}, {"smiles": "CN1C(=O)NC(c2ccc3c(c2)OCO3)C=C1c1ccccc1", "note": "(stereo not given)", "growth": "107%"}, {"smiles": "CC(=O)Nc1ccc(-c2ccc3c(c2)NC(=O)/C3=C\\c2ccc[nH]2)cc1", "growth": "139%"}, {"smiles": "CCOC(=O)Nc1ccc(-c2ccc3c(c2)NC(=O)/C3=C\\c2ccc[nH]2)cc1", "growth": "125%"}, {"smiles": "COC(=O)C1=C(C(=O)ON)[C@@H]2C=C[C@@]1([C@@H](Cc1ccccc1)Nc1ccccc1)O2", "growth": "-67% (active)"}, {"smiles": "O=S(=O)(NCCNc1nccc(-c2c(-c3cccc(O)c3)nc3occn23)n1)c1ccc(C(F)(F)F)cc1", "growth": "44.1%"}, {"smiles": "CCCCCCOc1ccc(/C=N/Nc2cc(C)nc3ccc(Cl)cc23)cc1", "growth": "-48.4% (active)"}, {"smiles": "O=C(Nc1cccc(C(=O)N2CCc3ccc(Cl)cc32)c1)c1ccco1", "growth": "27.5%"}, {"smiles": "NC(=NCCCOc1ccc(F)cc1)Nc1ccc(Cl)cc1", "growth": "-69.6% (active)"}, {"smiles": "O=[N+]([O-])CC(c1ccccc1F)c1c[nH]c2ccccc12", "note": "(stereo not given)", "growth": "80.4%"}, {"smiles": "C[C@H]1[C@H]2[C@H]3CC[C@@H]4[C@@]5(C)CC[C@H](O)C(C)(C)[C@@H]5CC[C@@]4(C)[C@]3(C)CC[C@]23CO[C@]1(C)[C@@H](C(=O)/C=C\\c1ccco1)C3", "growth": "-2.3% (active)"}, {"smiles": "Cc1ccccc1NS(=O)(=O)c1cccc(C(=O)Nc2ccc(Br)cc2)c1", "growth": "52.4% [25 µM]"}, {"smiles": "CCOC(=O)CCN(CC(C)C)C(=S)Nc1ccccc1", "growth": "113%"}, {"smiles": "O=C1Nc2cc(-c3ccc(NC(=O)c4ccccc4)cc3)ccc2/C1=C/c1ccc[nH]1", "growth": "118%"}, {"smiles": "O=C1C=CC(=O)N1c1cccc(Cl)c1", "growth": "-6.46% (active)"}, {"smiles": "Cc1ccc(-n2nc3c(c(C#N)c2=O)CC(c2ccccc2[N+](=O)[O-])C([N+](=O)[O-])=C3O)cc1", "note": "(stereo not given)", "growth": "101%"}, {"smiles": "C=C1C(=O)O[C@H]2[C@H]1CC/C(CNC(=O)/C=C/c1cccc(OC)c1)=C\\CC[C@@]1(C)O[C@@H]21", "growth": "-56.5% (active)"}, {"smiles": "CCCCNC(=O)Oc1ccc(/C(=C(\\C)c2ccccc2)c2ccc(OCCN3CCCCC3)cc2)cc1", "growth": "14.3%"}, {"smiles": "COc1cc2oc(-c3cccc(C(=O)Nc4ccc(Br)cc4)c3)cc(=O)c2c(OC)c1OC", "growth": "54.4%"}, {"smiles": "S=c1cc(S)c2cc(Br)ccc2[nH]1", "growth": "98.8%"}, {"smiles": "C[C@@H](Nc1ncnc2ccc(-c3cnc(N)nc3)cc12)c1ccc(F)cc1", "growth": "112%"}, {"smiles": "CC1(C)CC(=O)C2=C(C1)N(c1ccc(F)cc1F)C(N)=C(C#N)C2c1cc(Br)ccc1F", "note": "(stereo not given)", "growth": "118%"}, {"smiles": "COc1cc(C2C3CC4CCCC[C@H]4N3[C@@]3(C(=O)Nc4cc(Cl)ccc43)C2C(=O)c2nc3ccccc3[nH]2)cc(OC)c1OC", "note": "(stereo not given in full)", "growth": "59.7%"}, {"smiles": "COCCCN1CC(O)=C(c2nc(-c3ccc(C)cc3)cs2)C1=N", "growth": "133%"}, {"smiles": "C=CC(=O)N[C@@H](/C=C/C(=O)OCC)Cc1ccc(-c2cc(Cl)cc(Cl)c2)cc1", "growth": "6.63% (active)"}, {"smiles": "O=C1CC(=O)OC(c2ccc([N+](=O)[O-])cc2)O1", "growth": "-31% (active)"}, {"smiles": "O=c1c2c(c(=O)n1O)c1c3ccc[nH]c3nc1c1nc3[nH]cccc3c12", "growth": "94.9%"}, {"smiles": "COc1ccc(CCn2cncc2-c2c[nH]c3ccccc23)cc1", "growth": "96.9%"}, {"smiles": "Nc1n[nH]c2cccc(C#Cc3cccc(C(=O)Nc4cccc(C(F)(F)F)c4)c3)c12", "growth": "49.8%"}, {"smiles": "CCNc1nc2cc(Nc3ccnc4cc(Cl)ccc34)ccc2o1", "growth": "72.2%"}, {"smiles": "CCN(CC)c1ccc(C(=O)c2ccccc2)cc1", "growth": "111%"}, {"smiles": "CC/C(=C\\c1ccc(OC)cc1)C(=O)c1ccc(OC)cc1", "growth": "121%"}, {"smiles": "COc1cc(-c2csc(NC(=O)c3cc(F)cc(C(F)(F)F)c3)n2)cc(OC)c1OC", "growth": "25.5%"}, {"smiles": "Cc1cc2nc3c4cc([N+](=O)[O-])ccc4n(CCN(C)C)c3nc2cc1C", "growth": "-42.3% (active)"}, {"smiles": "COc1cc(/C=C/c2cc(O)c(C(C)=O)c(O)c2)cc2c1O[C@]1(C)CC[C@@H](O)C(C)(C)[C@H]1C2", "growth": "94.5%"}]}]}
